Only some compounds are listed: those with a hit (about 1.3% of all), similar ones and a draw of the others.
LYPLA1 inh: LYPLA1 inhibitors, primary screen, counter-screen for PME1 inhibitor project, biochemical, fluorescence polarization, FP-Rh probe ABPP. hit rate 0.16% among 320,000. inhibition, % at 5.9 µM. AID 2174, 2009. recombinant LYPLA1;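 active means inhibition above the mean of all tested compounds plus 3 SD, set per campaign, cut at about 14% in these data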;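 further: inhibitors block serine hydrolase probe labeling of LYPLA1 so polarization falls; 0% = enzyme with DMSO and 100% = wells lacking LYPLA1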
PME-1 inh: PME-1 inhibitors via competitive probe labeling, primary screen, biochemical, fluorescence polarization, FP-Rh probe, HTS; Protein phosphatase methylesterase 1 (Homo sapiens), Q9Y570; recombinant PME-1; inhibition, % at 5.9 µM; hit rate 0.53% among 320,000;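 active means inhibition above the campaign mean of all compounds plus 3 SD, cut at about 26% in these data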;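 further: competitive labeling of PME-1 active site by serine hydrolase directed probe; 0% = PME-1 with DMSO and 100% = wells lacking PME-1 enzyme; inhibitors block probe labeling so polarization falls and inhibition rises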
Target sequence (Q9Y570 whole entry, looked up): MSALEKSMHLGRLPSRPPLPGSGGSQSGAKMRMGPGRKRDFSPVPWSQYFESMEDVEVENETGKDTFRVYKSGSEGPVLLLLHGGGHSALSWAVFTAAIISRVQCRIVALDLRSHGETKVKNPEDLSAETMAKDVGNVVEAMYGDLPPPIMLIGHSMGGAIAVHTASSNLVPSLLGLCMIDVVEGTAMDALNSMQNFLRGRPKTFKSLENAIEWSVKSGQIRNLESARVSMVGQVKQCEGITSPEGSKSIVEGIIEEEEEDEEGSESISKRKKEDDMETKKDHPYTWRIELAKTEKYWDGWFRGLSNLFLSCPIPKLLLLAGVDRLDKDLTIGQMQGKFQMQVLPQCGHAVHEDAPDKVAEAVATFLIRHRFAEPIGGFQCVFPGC
PREPL inhibitor: PREPL enzyme inhibitors, primary screen, biochemical, fluorescence polarization | Prolyl endopeptidase-like (Homo sapiens), Q4J6C6 | recombinant PREPL, fluorescence polarization activity-based probe | inhibition, % at 5.96 µM | hit rate 0.68% among 320,000 | AID 2751, 2010;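 further: 0% = enzyme with DMSO and 100% = wells lacking enzyme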
Fam108B counter: mouse Fam108B serine hydrolase inhibitors, primary screen, counter-screen for RBBP9 inhibitor project, biochemical, fluorescence polarization. recombinant Fam108B, FP-Rh probe fluorescence polarization. inhibition, % at 9.51 µM. hit rate 0.33% among 300,000;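 active means inhibition above the screen mean inhibition plus 3 SD, computed separately per campaign, cut at about 18% in these data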;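 further: inhibitors lower polarization as less probe binds the enzyme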
LYPLA2 inh: LYPLA2 inhibitors, primary screen, counter-screen for PME1 inhibitor project, biochemical, fluorescence polarization, FP-Rh probe ABPP; Acyl-protein thioesterase 2 (Homo sapiens), O95372; recombinant LYPLA2; inhibition, % at 5.9 µM; hit rate 0.38% among 320,000; AID 2177, 2009;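 active means inhibition above the screen-wide mean plus 3 SD, limit set per campaign, cut at about 26% in these data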;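 further: 0% = LYPLA2 with DMSO and 100% = wells lacking LYPLA2 enzyme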
Target sequence (O95372 whole entry, looked up): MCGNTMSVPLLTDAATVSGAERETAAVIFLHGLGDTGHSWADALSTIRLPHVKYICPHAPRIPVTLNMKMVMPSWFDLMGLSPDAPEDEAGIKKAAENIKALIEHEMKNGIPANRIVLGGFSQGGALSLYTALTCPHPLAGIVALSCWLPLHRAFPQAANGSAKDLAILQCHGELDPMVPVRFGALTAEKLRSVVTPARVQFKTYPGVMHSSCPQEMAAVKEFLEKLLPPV
PREPL confirm: human PREPL enzyme inhibitors, confirmation, biochemical, fluorescence polarization. inhibition, % at 5.96 µM. shares compounds with PREPL inhibitor. hit rate 67% among 2,000. recombinant PREPL, fluorescence polarization activity probe;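 further: 0% = protein with DMSO and 100% = wells lacking protein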
* marks the source's active call; other numbers are inactive results; · = not tested or not shown. Unless noted, no stated cut-off is given here; in the data, active means inhibition above about 43%; inactive means the rest.

SMILES	LYPLA1 inh	PME-1 inh	PREPL inhibitor	Fam108B counter	LYPLA2 inh	PREPL confirm
Cc1nc(C(=O)NC2CC2)sc1C1(C)CC(c2cccc([N+](=O)[O-])c2)=NO1 (centres undefined)	1	5	11	-4	22	·
C#CCOCCOCCOCCNc1nc(N2CCN(C(=O)CCCCCCCCCCNC(=O)[C@H](CCC(=O)O)n3cc(CCCCCN)nn3)CC2)nc(N2CCN(C(=O)CCCCCCCCCCNC(=O)[C@@H]([C@H](C)O)n3cc(C)nn3)CC2)n1	1	-5	-2	2	7	·
Cc1ccc(Sc2cnn(-c3ccccc3)c(=O)c2Cl)cc1	7	3	46*	4	1	38
CN(C)c1ccc(C2C=C(c3ccc(Cl)cc3OC(F)F)Nc3ncnn32)cc1 (centres undefined)	-1	5	56*	1	4	49*
C/C(=N\Nc1nc2ccccc2[nH]1)c1ccc2c(c1)OCO2	1	-25	47*	-2	-7	44*
COc1ccc(S(=O)(=O)Nc2cccc3c2O[C@H](CN(C)C(=O)Nc2ccc(C(F)(F)F)cc2)[C@@H](C)CN([C@H](C)CO)C3=O)cc1	·	·	7	·	·	·
O=C(c1cnn2c(C(F)F)cc(-c3ccccc3)nc12)N1CCOCC1	-2	6	61*	0	0	4
O=C(Nc1ccccc1Br)c1c(F)cccc1Cl	-2	0	5	-5	-7	·
CCN(C(=O)CSc1nc(C)nc2sc3c(c12)CCC3)C1CCS(=O)(=O)C1 (centres undefined)	·	·	54*	·	·	37
Cc1ccc2c(c1)c1c3n2CCCNC3CCC1 (centres undefined)	2	-4	45*	-2	-2	44*
COc1ccc2c(C=Nc3c(C)n(C)n(-c4ccccc4)c3=O)c(O)n(Cc3ccco3)c(=O)c2c1	-1	10	56*	7	-1	37
CCN(CC)CCCN1C=C2C(=O)C(C)(OC(=O)CCC(=O)OC)C(=O)C(Br)=C2C=C1c1ccc(OC)cc1 (centres undefined)	-5	4	70*	7	0	60*
COc1ccc(NC(=O)Cc2ccsc2)cc1S(=O)(=O)N1CCOCC1	-1	0	6	·	1	·
Cc1ccc(OCC(=O)Nc2ccc(N3CCN(C(=O)c4ccco4)CC3)cc2)cc1	0	-4	52*	1	6	43*
O=C(Cc1coc2cc3c(cc12)CCC3)NC1CCCCCCC1	-7	-2	-20	-2	-5	·
COC(=O)c1ccc(OCCOCCOc2cccc3ccc(C)nc23)cc1	1	3	9	-5	5	·
CNC[C@@H]1Oc2ccc(NC(=O)Nc3cccc4ccccc34)cc2C(=O)N([C@@H](C)CO)C[C@@H]1C	·	·	50*	·	·	46*
CCOc1cc(N2CCOCC2)c(OCC)cc1NC(=O)COC(=O)CCc1c[nH]c2ccccc12	-6	4	76*	-3	0	69*
CC(=O)c1cccc(NC(=O)C2CCN(C(=O)c3ccc([N+](=O)[O-])cc3)CC2)c1	0	-3	-2	5	18	·
CCCCN1C(=N)N([C@@H](CCC)CN2CCC[C@H]2CN2C(N)=NC[C@@H]2Cc2ccccc2)C[C@H]1[C@H](C)CC	·	·	45*	·	·	47*
COc1ccc(NC(=O)N(C)C[C@H]2Oc3ccc(NS(=O)(=O)c4ccc(OC)cc4)cc3C(=O)N([C@H](C)CO)C[C@@H]2C)cc1	·	·	2	·	·	·
Fc1ccc(-n2cc(-c3ccccc3)c3c(N4CCOCC4)ncnc32)cc1	1	-6	17	-5	2	·
CC(=O)N1CCN(c2ccc(NCc3ccc4c(c3)OCO4)cc2)CC1	0	2	72*	2	6	12
COc1ccc(CCC(=O)OCC(=O)Nc2sccc2C(N)=O)cc1OC	·	·	48*	·	·	39
COc1ccccc1NC(=O)CCSc1nc(C)cs1	2	1	-4	-1	4	·
SMILES	LYPLA1 inh	PME-1 inh	PREPL inhibitor	Fam108B counter	LYPLA2 inh	PREPL confirm
O=c1nc(/C=C/c2cccn2-c2ccc([N+](=O)[O-])cc2)cc(C(F)(F)F)[nH]1	-2	5	0	4	6	·
COc1cccc(C(=O)N2CCC(C(=O)NCc3ccco3)CC2)c1	-1	1	-5	1	6	·
COc1ccc(N2CCN(C(=O)CN3C(=O)NC(C)(c4ccc5ccccc5c4)C3=O)CC2)cc1 (centres undefined)	-1	6	57*	·	9	53*
COc1ccc(N2CCN(CCCNS(=O)(=O)c3c(C)noc3/C=C/N(C)C)CC2)cc1	1	6	71*	-1	4	28
COc1cc(NC(C)CCCN)c2ncccc2c1 (centres undefined)	4	6	57*	0	4	39
COC(=O)C1=C(C)NC2=C(C(=O)c3ccccc32)C1c1cccc(OC)c1 (centres undefined)	1	2	22	4	7	·
O=c1c2c3c(sc2nc(NCCO)n1CCc1ccccc1)CCCCC3	-1	18	164*	8	5	40
Cc1cc(C)c(N=C2SCC(=O)N2Cc2ccco2)c(C)c1	2	-4	5	1	-2	·
N#Cc1cccc(NC(=O)CSc2nnc(C3CC3)n2C2CC2)c1	3	1	76*	·	-3	2
Oc1ccccc1CNc1cccc2cccnc12	-1	3	45*	8	12	15
COc1cc(/C=N/n2cnnc2)ccc1OCc1ccccc1	0	-3	46*	-6	1	42
Cc1c(CCOC(=O)c2cc([N+](=O)[O-])cc([N+](=O)[O-])c2)sc[n+]1CC(=O)c1ccc(Br)cc1	2	6	54*	3	11	70*
COC(=O)CCC(=O)OC1(C)C(=O)C2=CN(C3CCCC3)C(c3ccc(OC)cc3)=CC2=C(Br)C1=O (centres undefined)	1	0	54*	8	-5	41
COc1cc(-c2noc(C)c2C(=O)NCCCN2CCOCC2)cc(OC)c1OC	·	·	12	·	·	·
COc1ccc(C2CC(C)(c3ccc(OC)cc3)Nc3ccccc3N2)cc1 (centres undefined)	-2	6	45*	3	-7	39
O=C(CN1c2cccc3cccc(c23)S1(=O)=O)N1CCN(c2ccccc2)CC1	·	·	35	·	·	·
O=C(c1cc([N+](=O)[O-])ccc1Cl)N1CCN(c2ccc([N+](=O)[O-])cc2)CC1	2	4	65*	3	12	58*
COc1cccc(N(C(=O)CNC(=O)c2ccco2)C(C(=O)NC2CCCC2)c2cccnc2)c1 (centres undefined)	-2	0	-6	1	0	·
COc1ccc(C)cc1NC(=O)C1CCN(S(C)(=O)=O)CC1	-1	-9	2	1	-1	·
COc1cccc(N2CCN(C(=O)c3cc4c(=O)n(Cc5ccccc5)ccc4nc3C)CC2)c1	-1	0	27	-3	1	·
COc1ccc(C)cc1Nc1n[n+](-c2ccccc2)c(-c2ccc(OC)c(OC)c2OC)s1	3	3	53*	6	-2	60*

Assay outcomes deposited in PubChem BioAssay by The Scripps Research Institute Molecular Screening Center.
